PubChem BioAssay (NCATS)
Results filed as inconclusive are left out. A call without a number means that no potency is given here. Calls of active or inactive are those of the source. The call rests on the fitted dose curve; in most records, active means well fitted cell-killing curve with a large enough effect; inconclusive means small, poorly fitted or top-dose-only effect; inactive means flat fitted curve, though single readings scatter. Where a SMILES comes first, the peptide text is derived from it. [ ]: non-standard residue; d: D form. pGlu = O=C1CC[C@@H](C(=O)O)N1; Thz = O=C(O)[C@@H]1CSCN1

Assay: qHTS assay to identify small molecule inhibitors of chordoma cells - UCH-2 (AID 1259356)
Conditions: UCH-2 chordoma viability, CellTiter-Glo ATP luminescence, 48 h; series mostly up to 46.1 µM
From the text: NIH Chemical Genomics Center [NCGC]
Chordoma is a rare and slow growing tumor that can occur anywhere along the spine, from the base of the skull to the tailbone. Current treatment options for chordoma is surgery and radiation therapy for those who are not candidates for surgery. But chordomas tend to return in the same location or surrounding areas of the original tumor after surgery and/or radiation. Chemotherapy can slow down the progression of the tumor. As chordoma is slow growing, the general cytotoxic agents that kill fast growing cells are ineffective, and some patients have been reported to respond to molecularly targeted drugs.
NCATS Pharmaceutical Collection (NPC) containing approximately 3000 clinically approved and investigational drugs were used to screen at 15 concentrations in a chordoma cell lines, UCH-2, to identify small molecule compounds that can inhibit chordoma cell growth.
NCGC Assay Protocol Summary:
Human chordoma cell line UCH-2 was dispensed at 800 per well in 4uL of culture medium into white solid bottom 1536-well plates (Corning Life Sciences, Corning, NY) using a Multidrop Combi (Thermo Scientific, Waltham, MA) dispenser. The assay plates were incubated at 37 C and 5% CO2 for an overnight, and then 23nL of compounds dissolved in DMSO and positive control were transferred using a Pintool station (Wako, San Diego, CA). Compound treatment was followed by the addition of 1uL of the combination compounds (1uM Auranofin, 500nM each of Camptothecin, Doxorubicin, Rubitecan, and Topotecan) and assay medium to each well of the assay plates using Flying Reagent Dispenser (FRD, Aurora Discovery, San Diego, CA). The assay plates were incubated at 37 C and 5% CO2 for 48hr. Then 5uL of CellTiter-Glo reagent (Promega Corporation, Madison, WI) was added to each well of the assay plates using FRD. After 30min incubation at room temperature, the luminescence signal was quantified using a ViewLux plate reader (PerkinElmer, Shelton, CT).
Potency means the concentration at half of the fitted maximal effect.

| Structure (SMILES) | Potency |
| --- | --- |
| CCC1C(=O)OCC1Cc1cncn1C (stereo not given) | inactive |
| O=C(O)[C@H](CC(=O)N1C[C@H]2CCCC[C@H]2C1)Cc1ccccc1 | inactive |
| CCCCCCCCCCCCCCCCCC(=O)O | inactive |
| CCOc1ccc2nc(S(N)(=O)=O)sc2c1 | inactive |
| CCCCC1C(=O)N(c2ccccc2)N(c2ccc(O)cc2)C1=O (stereo not given) | inactive |
| C=C(Nc1ccc(OCC)cc1)Nc1ccc(OCC)cc1 | inactive |
| O=C(O)c1cc(O)c(O)c(O)c1 | inactive |
| O=C(O)/C=C/C(O)c1ccc(Cl)cc1 (stereo not given) | inactive |
| CC(=O)O[C@H]1C[C@@]2(C)[C@@H](C[C@@H](O)[C@H]3[C@@]4(C)CC[C@@H](O)[C@@H](C)[C@@H]4CC[C@@]32C)/C1=C(\CCC=C(C)C)C(=O)O | inactive |
| Nc1ccc(O)c(C(=O)O)c1 | inactive |
| CO/N=C(\C(=O)N[C@@H]1C(=O)N2C(C(=O)O)=C(COC(C)=O)CS[C@H]12)c1csc(N)n1 (stereo in doubt) | inactive |
| Cc1onc(-c2c(F)cccc2Cl)c1C(=O)N[C@@H]1C(=O)N2[C@@H]1SC(C)(C)[C@@H]2C(=O)O | inactive |
| O=C(Nc1ccc(C(=O)O)c(O)c1)c1ccccc1 | inactive |
| CCCSc1ccc2nc(NC(=O)OC)[nH]c2c1 | inactive |
| CC1(C)S[C@@H]2[C@H](NC(=O)[C@H](NC(=O)N3CCN(S(C)(=O)=O)C3=O)c3ccccc3)C(=O)N2[C@H]1C(=O)O | inactive |
| COc1cc(/C=C/C(=O)CC(=O)/C=C/c2ccc(O)c(OC)c2)ccc1O | inactive |
| CN1[C@@H](CC(=O)c2ccccc2)CCC[C@H]1C[C@H](O)c1ccccc1 | inactive |
| O=C(O)[C@H](O)[C@@H](O)[C@H](O)[C@H](O)CO | inactive |
| [O-][n+]1ccccc1SSc1cccc[n+]1[O-] | inactive |
| COc1ccc(-c2cc(=S)ss2)cc1 | inactive |

| Structure (SMILES) | Potency |
| --- | --- |
| CC[C@H]1OC(=O)[C@H](C)[C@@H](O[C@H]2C[C@@](C)(OC)[C@@H](O)[C@H](C)O2)[C@H](C)[C@@H](O[C@@H]2O[C@H](C)C[C@H](N(C)C)[C@H]2O)[C@](C)(O)C[C@@H](C)C(=O)[C@H](C)[C@@H](O)[C@]1(C)O | inactive |
| CC1(C)[C@@H](O[C@H]2O[C@H](C(=O)O)[C@@H](O)[C@H](O)[C@H]2O[C@@H]2O[C@H](C(=O)O)[C@@H](O)[C@H](O)[C@H]2O)CC[C@]2(C)[C@H]3C(=O)C=C4[C@@H]5C[C@@](C)(C(=O)O)CC[C@]5(C)CC[C@@]4(C)[C@]3(C)CC[C@@H]12 | inactive |
| C[C@H](O)[C@H](O)[C@H]1CNc2nc(N)[nH]c(=O)c2N1 | inactive |
| c1ccc2sc(SN3CCOCC3)nc2c1 | inactive |
| CO[C@H]1C[C@@H]2CC[C@@H](C)[C@@](O)(O2)C(=O)C(=O)N2CCCC[C@H]2C(=O)O[C@H]([C@H](C)C[C@@H]2CC[C@@H](O)[C@H](OC)C2)CC(=O)[C@H](C)C=C(C)[C@@H](O)[C@@H](OC)C(=O)[C@H](C)C[C@H](C)/C=C/C=CC=C1C | inactive |
| O=C(O)Cc1ccc(-c2ccccc2)cc1 | inactive |
| Clc1ccccc1-c1nc(-c2ccncc2)no1 | inactive |
| CCCCCCCCCCCC(=O)[O][Sn]([CH2]CCC)([CH2]CCC)[O]C(=O)CCCCCCCCCCC | inactive |
| C#CC1(O)CC[C@H]2[C@@H]3CCC4=CCCC[C@@H]4[C@H]3CC[C@@]21C (stereo not given in full) | inactive |
| COc1cccc2c1C(=O)c1c(O)c3c(c(O)c1C2=O)C[C@@](O)(C(=O)CO)C[C@@H]3O[C@H]1C[C@H](N)[C@H](O[C@@H]2CCCCO2)[C@H](C)O1 | 18.3 µM (active) |
| CN1CCN(c2cc3c(nn2)Oc2ccccc2N3C)CC1 | inactive |
| COc1cc(NC(C)CCCN)c2ncccc2c1 (stereo not given) | inactive |
| CCCCC[C@H](O)/C=C/[C@@H]1[C@@H](C/C=C\CCCC(=O)O)[C@@H](O)C[C@H]1O | inactive |
| CN1CC(=O)N/C1=N/C(=O)Nc1cccc(Cl)c1 | inactive |
| COC(=O)[C@H]1[C@H]2C[C@@H]3c4[nH]c5cc(OC)ccc5c4CCN3C[C@H]2C[C@@H](OC(=O)/C=C/c2cc(OC)c(OC)c(OC)c2)[C@@H]1OC | inactive |
| Cc1c(C(=O)O)c(O)cc2c1C(=O)c1c(O)c([C@@H]3O[C@H](CO)[C@@H](O)[C@H](O)[C@H]3O)c(O)c(O)c1C2=O | inactive |
| Cc1ccc(O)c(-n2nc3ccccc3n2)c1 | inactive |
| C#C[C@]1(O)CC[C@H]2[C@@H]3CCc4cc(O)ccc4[C@H]3CC[C@@]21C | inactive |
| O=C1CC[C@@H](C(=O)N2CSC[C@H]2C(=O)O)N1 ([pGlu]-[Thz]-OH) | inactive |
| C=CCCCCCCCCC(=O)O | inactive |
